Out of some 44,000 sequences screened, about 3,500 (8%) were called active. No stated cut-off is given here; in the data, active = GI50 up to about 1.1 µM and inactive = higher. These entries were drawn from the full list. Entries with a potency or affinity are not part of this list.

In the assay the test system is PC-3.
A word on the GI50: it is the concentration that inhibits growth by half. Low values mean greater sensitivity of the cells, high ones lower sensitivity of the cells. Substance “[Bis(aminomethyl)pentamethylenesilane]tetrachloropaltinum(IV), CHEMBL2146204” showed a GI50 of 1.83 µM.
“[Bis(aminomethyl)dimethylsilane]tetrachloroplatinum(IV), CHEMBL2146190” displayed a GI50 of 22.9 µM.
With “[Bis(aminomethyl)tetramethylenesilane]tetrachloropaltinum(IV), CHEMBL2146189” the figure was 8.36 µM; with CISPLATIN, CHEMBL11359, 5.01 µM; with “[Bis(aminomethyl)tetramethylenesilane]dichloropaltinum(II), CHEMBL2146205”, 7.19 µM.
With “[Bis(aminomethyl)pentamethylenesilane]dichloropaltinum(II), CHEMBL2146202” the figure was 1.64 µM.

The values above are taken from ChEMBL document CHEMBL1201862, “PubChem BioAssay data set” (2004).
